Assay results reported in PubChem BioAssay (NCI).
The panel holds about 79,000 compounds, 15% with a hit somewhere; the sample as a whole holds those more often. The source made the active and inactive calls. Cut-off read from the data, not from the text of the source: active = growth inhibition above about 70%; inactive = the rest.

Key:
[1] = NCI Yeast Anticancer Drug Screen. Data for the sgs1 strain (AID 173);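 note: 0% = growth of vehicle-only control cultures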; details: S. cerevisiae sgs1 mutant, active compounds read high
Procedure, shortened: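 Growth of a yeast strain bearing a defined genetic alteration is measured after compound treatment. Inhibition is expressed relative to vehicle-only controls.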

[2] = NCI Yeast Anticancer Drug Screen. Data for the mlh1 rad18 strain (AID 175); details: S. cerevisiae mlh1 rad18 strain growth inhibition, active compounds read high
Procedure, shortened: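 Read-out is yeast growth inhibition, calculated against vehicle-only controls. The compound was applied to a strain engineered with DNA damage repair alterations.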

[3] = NCI Yeast Anticancer Drug Screen. Data for the rad18 strain (AID 177); details: S. cerevisiae rad18 mutant growth inhibition, active compounds read high
Procedure, shortened: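 Growth of the mutant yeast strain after compound exposure, normalised to vehicle-only cultures.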

[4] = NCI Yeast Anticancer Drug Screen. Data for the wt1 strain (AID 149);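 note: 0% = growth of vehicle-treated wt1 cultures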; details: S. cerevisiae wt1 strain (SPY 50644) growth inhibition, active compounds read high
Procedure, shortened: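 Yeast wt1 strain exposed to compounds; growth inhibition measured relative to vehicle-treated controls.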

[5] = NCI Yeast Anticancer Drug Screen. Data for the rad50EPP+ strain (AID 151);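 note: 0% = growth of vehicle-treated control cultures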; details: S. cerevisiae rad50 mutant strain, active compounds read high
Procedure, shortened: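 Compounds were applied to the rad50EPP+ yeast strain, which bears a defined DNA repair alteration, and growth inhibition was determined relative to vehicle-treated cultures.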

[6] = NCI Yeast Anticancer Drug Screen. Data for the rad50 strain (AID 155);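 note: 0% = growth of vehicle-only cultures of the same strain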; details: S. cerevisiae rad50 strain growth inhibition, active compounds read high
Procedure, shortened: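 Yeast carrying a defined DNA repair defect were exposed to test compounds, and growth was compared with vehicle-treated controls to give percent inhibition.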

[7] = NCI Yeast Anticancer Drug Screen. Data for the mec2-1 strain (AID 157); details: S. cerevisiae mec2-1 strain, active compounds read high
Procedure, shortened: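 Strain: mec2-1 (DNA repair/cell cycle alteration). Compound exposure, then growth measured; inhibition expressed relative to vehicle.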

[8] = NCI Yeast Anticancer Drug Screen. Data for the rad14 strain (AID 159);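 note: 0% = growth of vehicle-treated control cultures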; details: S. cerevisiae rad14 strain growth inhibition, active compounds read high
Procedure, shortened: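 Yeast cells carrying a defined DNA-repair defect were exposed to compounds, and growth inhibition was calculated relative to vehicle-treated control cultures.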

[9] = NCI Yeast Anticancer Drug Screen. Data for the sgs1 mgt1 strain (AID 161);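 note: 0% = growth of cultures given vehicle only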; details: S. cerevisiae sgs1 mgt1 strain, active compounds read high
Procedure, shortened: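 Test agents were incubated with a DNA-repair-mutant yeast strain. Growth was then read and compared against vehicle-treated controls.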

[10] = NCI Yeast Anticancer Drug Screen. Data for the CLN2oe strain (AID 163);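 note: 0% = growth of vehicle-only control cultures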; details: S. cerevisiae CLN2oe strain, active compounds read high
Procedure, shortened: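 Growth of a genetically modified yeast strain is measured after compound exposure and compared with cultures given vehicle alone.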

[11] = NCI Yeast Anticancer Drug Screen. Data for the cln2 rad14 strain (AID 165);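 note: 0% = growth equal to vehicle treated cultures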; details: S. cerevisiae cln2 rad14 strain, active compounds read high
Procedure, shortened: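 Compounds are applied to the cln2 rad14 yeast strain, and growth is then compared with that of vehicle-treated cultures to give inhibition.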

[12] = NCI Yeast Anticancer Drug Screen. Data for the bub3 strain (AID 167); details: S. cerevisiae bub3 mutant strain, active compounds read high
Procedure, shortened: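 Compounds were applied to a genetically altered yeast strain carrying a cell-cycle control defect. Growth inhibition was scored against vehicle-treated controls.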

[13] = NCI Yeast Anticancer Drug Screen. Data for the wt2 strain (AID 169);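 note: 0% = growth of vehicle-treated yeast cultures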; details: S. cerevisiae wt2 strain growth inhibition, active compounds read high
Procedure, shortened: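 This strain belongs to a panel of yeast strains with defined genetic alterations in DNA damage repair or cell cycle control. Compounds are applied, and growth inhibition is measured against vehicle-treated cultures.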

[14] = NCI Yeast Anticancer Drug Screen. Data for the mlh1 strain (AID 171);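 note: 0% = growth of vehicle-treated control cultures of the same strain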; details: S. cerevisiae mlh1 strain growth inhibition, active compounds read high
Procedure, shortened: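 Growth of the mutant yeast strain after compound exposure, expressed as inhibition relative to vehicle-only controls.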

[15] = NCI Yeast Anticancer Drug Screen. Data for the mgt1 strain (AID 153); details: S. cerevisiae mgt1 mutant growth inhibition, active compounds read high
Procedure, shortened: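 Strain: mgt1 yeast, one of a set carrying defined DNA damage repair or cell cycle control alterations. Compound-treated growth compared with vehicle.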

[16] = at 5.0 µM (retest, dose inferred, filed as 0.5)
[17] = at 50.0 µM (retest, dose inferred, filed as 5.0)

Measured: growth inhibition

Cc1cc(C)nc(NS(=O)(=O)c2ccc(Nc3c4ccccc4nc4c(C(=O)NCCO)cccc34)cc2)n1
inactive: [1]; at 1.2 µM -3% | [1]; at 3.7 µM -1% | [1]; at 11.0 µM 1% | [1]; at 33.0 µM 2% | [1]; at 100.0 µM 30% | [2]; [16] -8% | [2]; [17] 44% | [2]; at 50.0 µM 65.3% | [3]; at 1.2 µM -4% | [3]; at 3.7 µM -1% | [3]; at 11.0 µM 0% | [3]; at 33.0 µM 7% | [3]; at 100.0 µM 30%

CC1=C(SCc2ccccc2)C(=O)c2ccccc2C1=O
inactive: [4]; at 1.2 µM -15% | [4]; at 3.7 µM -15% | [4]; at 11.0 µM -7% | [4]; at 33.0 µM 64% | [5]; at 1.2 µM -28% | [5]; at 3.7 µM -20% | [5]; at 11.0 µM -4% | [5]; at 33.0 µM 35% | [5]; at 100.0 µM 59% | [6]; at 1.2 µM -12% | [6]; at 3.7 µM -22% | [6]; at 11.0 µM 8% | [6]; at 50.0 µM 68.9% | [7]; at 1.2 µM -78% | [7]; at 3.7 µM -69% | [7]; at 11.0 µM -68% | [7]; at 50.0 µM 51.1% | [8]; at 1.2 µM -32% | [8]; at 3.7 µM -37% | [8]; at 11.0 µM -35% | [9]; [16] -23% | [9]; [17] 34% | [10]; at 1.2 µM -44% | [10]; at 3.7 µM -22% | [10]; at 11.0 µM -27% | [10]; at 33.0 µM 63% | [11]; [16] 44% | [11]; [17] 53% | [11]; at 50.0 µM 46.2% | [12]; at 1.2 µM -14% | [12]; at 3.7 µM -17% | [12]; [16] 20% | [12]; at 11.0 µM 26% | [12]; [17] 64% | [13]; at 1.2 µM -19% | [13]; at 3.7 µM -40% | [13]; at 11.0 µM -10% | [14]; at 1.2 µM -43% | [14]; at 3.7 µM -29% | [14]; at 11.0 µM -19% | [14]; at 33.0 µM 62% | [1]; at 1.2 µM -53% | [1]; at 3.7 µM -56% | [1]; at 11.0 µM -29% | [3]; at 1.2 µM -23% | [3]; at 3.7 µM -46% | [3]; at 11.0 µM -27%
active: [4]; at 100.0 µM 91% | [6]; [16] 99% | [6]; at 33.0 µM 81% | [6]; [17] 91% | [6]; at 100.0 µM 87% | [7]; [16] 98% | [7]; at 33.0 µM 74% | [7]; [17] 92% | [7]; at 100.0 µM 90% | [8]; at 33.0 µM 85% | [8]; at 100.0 µM 92% | [9]; at 50.0 µM 71.3% | [10]; at 100.0 µM 80% | [12]; at 33.0 µM 84% | [12]; at 50.0 µM 79% | [12]; at 100.0 µM 90% | [13]; at 33.0 µM 75% | [13]; at 100.0 µM 92% | [14]; at 100.0 µM 89% | [1]; at 33.0 µM 76% | [1]; at 100.0 µM 90% | [2]; [16] 99% | [2]; [17] 92% | [2]; at 50.0 µM 73.5% | [3]; at 33.0 µM 79% | [3]; at 100.0 µM 90%

N#CC(=Nc1ccccc1F)Nc1ccccc1F
inactive: [5]; at 1.2 µM 6% | [5]; at 3.7 µM 11% | [5]; at 11.0 µM 21% | [5]; at 33.0 µM 29% | [5]; at 100.0 µM 20% | [15]; at 1.2 µM -5% | [15]; at 3.7 µM -4% | [15]; at 11.0 µM -4% | [15]; at 33.0 µM 2% | [15]; at 100.0 µM -2% | [7]; at 1.2 µM -4% | [7]; at 3.7 µM -1% | [7]; [16] -4% | [7]; at 11.0 µM -4% | [7]; at 33.0 µM 8% | [7]; [17] 8% | [7]; at 50.0 µM -2.55% | [7]; at 100.0 µM 10% | [8]; at 1.2 µM -5% | [8]; at 3.7 µM -4% | [8]; at 11.0 µM -4% | [8]; at 33.0 µM 10% | [8]; at 100.0 µM 12% | [9]; [16] -3% | [9]; [17] 15% | [9]; at 50.0 µM 12.1% | [10]; at 1.2 µM 1% | [10]; at 3.7 µM 0% | [10]; at 11.0 µM 5% | [10]; at 33.0 µM 11% | [10]; at 100.0 µM 26% | [11]; [16] -1% | [11]; [17] -3% | [11]; at 50.0 µM -0.6% | [12]; at 1.2 µM -3% | [12]; at 3.7 µM -3% | [12]; [16] -2% | [12]; at 11.0 µM -1% | [12]; at 33.0 µM 5% | [12]; [17] 3% | [12]; at 50.0 µM 8.55% | [12]; at 100.0 µM -2% | [13]; at 1.2 µM -2% | [13]; at 3.7 µM -3% | [13]; at 11.0 µM -5% | [13]; at 33.0 µM 2% | [13]; at 100.0 µM 3% | [14]; at 1.2 µM -1% | [14]; at 3.7 µM -5% | [14]; at 11.0 µM -6% | [14]; at 33.0 µM -2% | [14]; at 100.0 µM 5% | [1]; at 1.2 µM -3% | [1]; at 3.7 µM -7% | [1]; at 11.0 µM -6% | [1]; at 33.0 µM 12% | [1]; at 100.0 µM 24% | [2]; [16] -7% | [2]; [17] 0% | [2]; at 50.0 µM 66.8% | [3]; at 1.2 µM -6% | [3]; at 3.7 µM -7% | [3]; at 11.0 µM -10% | [3]; at 33.0 µM -2% | [3]; at 100.0 µM 9%
